PubChem BioAssay (NCATS)
Where “and” joins values, the source holds several entries; their conditions need not be identical. Identical values can stand only once. Records with an inconclusive call do not appear. Where a call stands in place of a potency, no number is given. Where a structure was tested more than once in an assay, its records may differ in their call. Calls of active or inactive are those of the source. The call rests on the fitted dose curve.

How the values were obtained:
[1] = Cytotoxicity counterscreen for inhibitors of SARS-CoV-2 cell entry (AID 1645845); further: nearly all actives have a fitted effect of over 50% in size; further: potency means the concentration at half of the fitted maximal effect
Outline: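 Expi293F/hACE2 cells seeded overnight; cpd pin-transferred in DMSO, 1 h preincubation, + media, 48 h 37 C 5% CO2; ATPLite 1step luminescence; normalized to cells and no cells.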

[2] = Primary qHTS to identify inhibitors of SARS-CoV-2 cell entry (AID 1645846); settings: activity change, negative = inhibition: at 57.1 µM (top of the series) unless noted; further: nearly all actives have a fitted effect of over 45% in size
Outline: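 Luminescence readout (Bright-Glo luciferase) 48 h after pseudoparticle addition. HEK293-ACE2 cells, 1500/well; compound pre-incubation 1 h; Normalized to spike PP and bald PP.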

SMILES: O=C1CC[C@H](C(=O)N2CCCCC2)N1
- Potency [1]: inactive
- activity change, negative = inhibition [2]: 2.86%

SMILES: CCCOC(=O)c1ccccc1
- Potency [1]: inactive
- Potency [2]: inactive

SMILES: CC1CCc2c(N3CCC(O)CC3)c(F)cc3c(=O)c(C(=O)O)cn1c23 (configuration not stated)
- Potency [1]: inactive
- Potency [2]: inactive

SMILES: O=C(/C=C/c1ccccc1)OCc1ccccc1
- Potency [1]: inactive
- activity change, negative = inhibition [2]: -14.8%

SMILES: CCCCCC[C@@H](CCC)C(=O)O
- Potency [1]: inactive
- Potency [2]: inactive

SMILES: O=C(NCCO[N+](=O)[O-])c1cccnc1
- Potency [1]: inactive
- Potency [2]: inactive

SMILES: COc1cc(/C=C/C(=O)O[C@H]2CC[C@]34C[C@]35CC[C@]3(C)[C@@H]([C@H](C)CCC=C(C)C)CC[C@@]3(C)[C@@H]5CC[C@H]4C2(C)C)ccc1O
- Potency [1]: inactive
- Potency [2]: inactive

SMILES: O=C(O)CN(CCN(CC(=O)O)CC(=O)O)CCN(CC(=O)O)CC(=O)O
- Potency [1]: inactive
- Potency [2]: inactive

SMILES: NS(=O)(=O)c1cc(C(=O)NN2C[C@H]3[C@H]4CCC(C4)[C@H]3C2)ccc1Cl
- Potency [1]: inactive
- activity change, negative = inhibition [2]: -24.3%

SMILES: Cc1cccc(C)c1NC(=O)CC12CCCN1CCC2
- Potency [1]: inactive
- activity change, negative = inhibition [2]: -23.5%

SMILES: Oc1cccc(O)c1
- Potency [1]: inactive
- Potency [2]: inactive

SMILES: CCN(CC)CCNC(=O)c1cc(S(C)(=O)=O)ccc1OC
- Potency [1]: inactive
- Potency [2]: inactive

SMILES: c1ccc2sc(SSc3nc4ccccc4s3)nc2c1
- Potency [1]: inactive
- Potency [2]: inactive

SMILES: CN1C(C(=O)Nc2ccccn2)=C(O)c2sccc2S1(=O)=O
- Potency [1]: inactive
- Potency [2]: inactive

SMILES: CCC1=C(C)CN(C(=O)NCCc2ccc(S(=O)(=O)NC(=O)NC3CCC(C)CC3)cc2)C1=O (configuration not stated)
- Potency [1]: inactive
- Potency [2]: inactive

SMILES: C1COC(NC(C2CC2)C2CC2)=N1
- Potency [1]: inactive
- activity change, negative = inhibition [2]: 1.02%

SMILES: CC(C)(C)NCC(O)COc1cccc2c1C[C@H](O)[C@H](O)C2 (some centres not stated)
- Potency [1]: inactive
- activity change, negative = inhibition [2]: 4.34%

SMILES: CN(C)C(=O)COC(=O)Cc1ccc(OC(=O)c2ccc(N=C(N)N)cc2)cc1
- Potency [1]: inactive
- activity change, negative = inhibition [2]: -4.53% and -0.733%

SMILES: CCO/C([O-])=N/c1c[n+](N2CCOCC2)no1
- Potency [1]: inactive
- Potency [2]: inactive

SMILES: COCCOC(=O)C1=C(C)NC(C)=C(C(=O)OC(C)C)C1c1cccc([N+](=O)[O-])c1 (configuration not stated)
- Potency [1]: inactive
- activity change, negative = inhibition [2]: -23.8%

SMILES: CCN(CC)CC#CCOC(=O)C(O)(c1ccccc1)C1CCCCC1 (configuration not stated)
- Potency [1]: inactive
- activity change, negative = inhibition [2]: -28.2%

SMILES: CNC[C@H](O)[C@@H](O)[C@H](O)[C@H](O)CO
- Potency [1]: inactive
- activity change, negative = inhibition [2]: -19.7%

SMILES: OCCOCCN1CCN(C2=Nc3ccccc3Sc3ccccc32)CC1
- Potency [1]: inactive
- activity change, negative = inhibition [2]: -1.17%

SMILES: COCC(=O)Nc1c(I)c(C(=O)NCC(O)CO)c(I)c(C(=O)N(C)CC(O)CO)c1I (configuration not stated)
- Potency [1]: inactive
- Potency [2]: inactive

SMILES: Cc1cccc(C)c1NC(=O)c1cc(S(N)(=O)=O)c(Cl)cc1O
- Potency [1]: inactive
- activity change, negative = inhibition [2]: -7.8%

SMILES: CCOC(=O)C1=C(C)NC(C)=C(C(=O)OC)C1c1cccc([N+](=O)[O-])c1 (configuration not stated)
- Potency [1]: inactive
- Potency [2]: inactive

SMILES: Nc1ccc(S(=O)(=O)Nc2ccnn2-c2ccccc2)cc1
- Potency [1]: inactive
- activity change, negative = inhibition [2]: 4.82% [at 27.1 µM]

SMILES: CCCCCCCCCCCCCCCC(=O)OCCC1CCN(CCCN2c3ccccc3Sc3ccc(S(=O)(=O)N(C)C)cc32)CC1
- Potency [1]: inactive
- activity change, negative = inhibition [2]: -4.81%

SMILES: CCC[C@@H]1C[C@@H](C(=O)N[C@@H]([C@H]2O[C@H](SC)[C@H](O)[C@@H](O)[C@H]2O)[C@H](C)Cl)N(C)C1
- Potency [1]: inactive
- activity change, negative = inhibition [2]: -7.46%

SMILES: O=C(CS(=O)Cc1ccco1)NC/C=C\COc1cc(CN2CCCCC2)ccn1 (configuration not stated)
- Potency [1]: inactive
- Potency [2]: inactive

SMILES: Nc1ncnc2nc[nH]c12
- Potency [1]: inactive
- Potency [2]: inactive

SMILES: CCOc1ccc(NC(=O)CC(C)O)cc1 (configuration not stated)
- Potency [1]: inactive
- activity change, negative = inhibition [2]: -25.9%

SMILES: CO[C@@]1(NC(=O)C2SC(=C(C(N)=O)C(=O)O)S2)C(=O)N2C(C(=O)O)=C(CSc3nnnn3C)CS[C@@H]21 (some centres not stated)
- Potency [1]: inactive
- activity change, negative = inhibition [2]: 4.49%

SMILES: CC1CCN(CCCC(=O)c2ccc(F)cc2)CC1
- Potency [1]: inactive
- activity change, negative = inhibition [2]: -25%

SMILES: CCN(Cc1ccncc1)C(=O)C(CO)c1ccccc1 (configuration not stated)
- Potency [1]: inactive
- Potency [2]: inactive

SMILES: Cc1ccsc1/C=C/C1=NCCCN1C
- Potency [1]: inactive
- activity change, negative = inhibition [2]: -11.3%

SMILES: NC(CS)C(=O)O (configuration not stated)
- Potency [1]: inactive
- activity change, negative = inhibition [2]: -4.89%

SMILES: C[N+](C)(CCOc1ccccc1)Cc1cccs1
- Potency [1]: inactive
- activity change, negative = inhibition [2]: -23%

SMILES: O=c1cc(O)c(Cl)c[nH]1
- Potency [1]: inactive
- Potency [2]: inactive

SMILES: CCCCC(CC)CN1CN(CC(CC)CCCC)CC(C)(N)C1 (configuration not stated)
- Potency [1]: inactive
- Potency [2]: inactive

SMILES: COc1cc2c(Nc3ccc(Br)cc3F)ncnc2cc1OCC1CCN(C)CC1
- Potency [1]: inactive and 31.6 µM (active)
- Potency [2]: inactive
